# Records with an inconclusive call do not appear. Active and inactive are the calls of the source. How the source made its calls, unless noted: active means hit-call score of the fitted dose curve at least 0.9, where 1 is the maximum; inactive means score below 0.9.
# What was measured:
# [1] = CCTE_Shafer_MEA_acute_spike_number: CCTE's Neural Acute Assay for Total Number of Spikes, Shafer Lab (AID 2284008);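 on AC50: curve fitted for decrease in spike count so AC50 reflects inhibitors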
# How it was run: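 Read-out is the total spike count over 40 min, expressed as percent change from each well's own pre-treatment baseline and fitted in the loss direction against DMSO. Rat cortical neurons were exposed at 0.03-40 uM on DIV 13 or 15.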
# [2] = CCTE_Shafer_MEA_acute_firing_rate_mean: CCTE's Neural Acute Assay for Mean Firing Rate, Shafer Lab (AID 2284009);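 further: analyzed for loss of signal so actives lower firing rate relative to DMSO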
# How it was run: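 Primary rat cortical neurons on 16-electrode MEA wells were exposed on DIV 13 or 15 to compound (0.03-40 uM). Spike counts per recording time, averaged over electrodes, were compared between 40-min baseline and 40-min post-exposure recordings as percent change.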
# [3] = CCTE_Harrill_HTTr_Viability_MCF7: CCTE's 6-hour Cell Viability Assessment for the High-Throughput Transcriptomics (HTTr) Platform, in MCF-7 cells cultured in DMEM + 10% fetal bovine serum, Harrill Lab (AID 2284010)
# How it was run: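 PI exclusion, high-content imaging; 8-pt dilution series, 6 h exposure; bidirectional fit vs DMSO (neg. ctrl/baseline); gain of signal = loss of membrane integrity.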
# [4] = CCTE_Harrill_HTTr_Apoptosis_MCF7: CCTE's 6-hour Apoptosis Assessment for the High-Throughput Transcriptomics (HTTr) Platform, in MCF-7 cells cultured in DMEM + 10% fetal bovine serum, Harrill Lab (AID 2284011)
# How it was run: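 MCF-7 (DMEM + 10% FBS), 384-well; 8-pt dilution series, 6 h chemical exposure; caspase-3/7 activation via CellEvent Caspase 3/7 Green, HCI; bidirectional fit vs DMSO.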
# [5] = CCTE_Shafer_MEA_acute_burst_number: CCTE's Neural Acute Assay for Single-Electrode Bursts, Shafer Lab (AID 2284013)
# How it was run: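 Primary rat cortical neurons on 16-electrode MEA wells, DIV 13 or 15, exposed to compound (0.03-40 uM; ≥3 wells); 40-min recordings at 37 C before and after treatment. Burst count expressed as percent change from baseline, DMSO as negative control.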
# [6] = CCTE_Shafer_MEA_acute_per_burst_spike_number_mean: CCTE's Neural Acute Assay for Average Number of Spikes Per Burst, Shafer Lab (AID 2284015);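 further: hits are decreases in mean spikes per burst versus baseline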
# How it was run: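 We recorded spontaneous network firing of rat cortical neurons for 40 min before and 40 min during exposure to compound at 0.03-40 uM, at 37 C. Spikes were detected adaptively at 8x rms noise, and the change in average spikes per burst was fitted against DMSO.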
# [7] = CCTE_Shafer_MEA_acute_interburst_interval_mean: CCTE's Neural Acute Assay for Mean Interburst Interval, Shafer Lab (AID 2284016);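 further: percent change of mean interburst interval versus each well's own pre-dose baseline; curves fitted for decrease in interburst interval relative to DMSO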
# How it was run: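 MEA recording of spontaneous network bursting in primary rat cortical cultures; mean interburst interval was compared before and after a 40-min compound exposure (0.03-40 uM) and expressed as percent change, relative to DMSO.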
# [8] = CCTE_Shafer_MEA_acute_burst_percentage_mean: CCTE's Neural Acute Assay for Percentage of Spikes in a Burst, Shafer Lab (AID 2284017);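 on AC50: curve fitted for loss of signal so potency reflects decreased burst percentage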
# How it was run: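 Compounds were tested at 0.03-40 uM on primary rat cortical neuron networks grown over microelectrodes, with at least three wells per compound. Spontaneous firing was recorded for 40 min before and 40 min after dosing, and the change in burst percentage was computed per well.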
# [9] = CCTE_Shafer_MEA_acute_burst_percentage_std: CCTE's Neural Acute Assay for Standard Deviation of Burst Percentage, Shafer Lab (AID 2284018);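 further: fitted in the negative direction so actives lower burst percentage SD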
# How it was run: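 Value is percent change from baseline in the across-electrode SD of spikes-in-bursts percentage, wells with >/= 10 active electrodes. Acute 40-min exposure to 0.03-40 uM on DIV 13 or 15 rat cortical cultures, recorded at 37 C after 40-min baseline.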
# [10] = CCTE_Shafer_MEA_acute_per_network_burst_spike_number_mean: CCTE's Neural Acute Assay for Average Number of Spikes in a Network Burst, Shafer Lab (AID 2284019);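 on AC50: curve fitted for loss of signal so actives reduce spikes per network burst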
# How it was run: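 Percent change from baseline in mean spikes per network burst, spikes detected at 8x rms noise. Each compound at 0.03-40 uM in at least three wells of rat cortical cultures, recorded 40 min before and 40 min during exposure.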
# [11] = CCTE_Shafer_MEA_acute_per_network_burst_electrodes_number_mean: CCTE's Neural Acute Assay for Mean Number of Electrodes in a Network Burst, Shafer Lab (AID 2284021);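 further: curves fitted for decreases only so hits reduce electrodes per burst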
# How it was run: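 Primary rat cortical networks, mwMEA, 37 C. 20 min stabilization, 40 min baseline, compound 0.03-40 uM, 40 min re-record. Wells need >=10 active electrodes; percent change per well, negative fitting direction.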
# [12] = CCTE_Shafer_MEA_acute_network_burst_percentage: CCTE's Neural Acute Assay for Percentage of Network Bursts, Shafer Lab (AID 2284022);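 further: curves fitted for loss so actives lower network burst percentage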
# How it was run: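 Readout is the fraction of spikes falling in network bursts, expressed as per-well percent change from a 40-min pre-exposure baseline. Primary rat cortical neurons on MEA were exposed to 0.03-40 uM compound on DIV 13 or 15 and recorded for 40 min at 37 C.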
# [13] = CCTE_Shafer_MEA_acute_cross_correlation_area: CCTE's Neural Acute Assay for Area of Cross Correlation, Shafer Lab (AID 2284024);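 further: rat primary cortical neuron networks on 48-well MEA at DIV 13 or 15 with 40 min exposure; area under pooled inter-electrode spike cross-correlation near zero lag as percent change from own baseline; curves fitted for loss of cross-correlation area so actives lower synchrony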
# How it was run: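 Plates equilibrated 20 min at 37 C, then 40 min baseline was recorded, compound was added (0.03-40 uM), and a further 40 min was recorded. Wells needed ≥10 active electrodes (≥5 spikes/min) on exposure day.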
# [14] = molecular target: Ratio of Nucleoli Translocation and Cytoplasm, AR (gene 367) (UniProt P10275); assay: UPITT_HCI_U2OS_AR_TIF2_Nucleoli_Cytoplasm_Ratio_Agonist: University of Pittsburgh U2OS Androgen Receptor-Transcriptional Intermediary Factor 2 (AR-TIF2) Agonism High Content Imaging Assay for Ratio of Nucleoli Translocation and Cytoplasm (AID 2284000; active means hit-call score of the fitted dose curve at least 0.9, where 1 is the maximum;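 further: hits raise the red nucleolar to cytoplasm ratio above vehicle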)
# Sequence of Ratio of Nucleoli Translocation and Cytoplasm, AR (gene 367) (P10275 whole entry, looked up): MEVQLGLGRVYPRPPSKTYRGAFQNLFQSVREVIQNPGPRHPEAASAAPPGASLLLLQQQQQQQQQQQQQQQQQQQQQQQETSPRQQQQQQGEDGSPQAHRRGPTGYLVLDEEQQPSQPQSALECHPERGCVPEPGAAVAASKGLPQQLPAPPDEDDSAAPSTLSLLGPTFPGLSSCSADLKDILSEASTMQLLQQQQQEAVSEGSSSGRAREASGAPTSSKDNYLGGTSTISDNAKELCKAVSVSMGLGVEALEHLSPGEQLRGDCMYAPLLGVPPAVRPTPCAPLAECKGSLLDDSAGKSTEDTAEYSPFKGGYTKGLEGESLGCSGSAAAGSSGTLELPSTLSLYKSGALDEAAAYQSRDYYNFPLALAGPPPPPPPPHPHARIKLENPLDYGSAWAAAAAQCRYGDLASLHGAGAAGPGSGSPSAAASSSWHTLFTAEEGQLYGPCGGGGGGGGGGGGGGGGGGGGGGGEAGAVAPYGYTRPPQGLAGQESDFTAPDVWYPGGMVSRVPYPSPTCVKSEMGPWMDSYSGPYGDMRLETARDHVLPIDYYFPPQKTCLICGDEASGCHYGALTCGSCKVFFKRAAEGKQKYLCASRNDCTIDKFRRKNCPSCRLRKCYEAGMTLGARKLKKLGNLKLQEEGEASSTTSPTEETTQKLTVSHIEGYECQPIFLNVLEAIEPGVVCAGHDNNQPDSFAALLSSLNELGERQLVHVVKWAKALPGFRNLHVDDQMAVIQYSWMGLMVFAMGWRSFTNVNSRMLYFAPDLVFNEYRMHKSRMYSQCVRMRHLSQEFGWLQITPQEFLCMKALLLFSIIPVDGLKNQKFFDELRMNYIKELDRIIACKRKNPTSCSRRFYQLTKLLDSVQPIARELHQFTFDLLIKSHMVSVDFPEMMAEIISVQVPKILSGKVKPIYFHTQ
# How it was run: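 Compounds tested at 20 uM final in primary screen (0.2% DMSO) and 0.195-50 uM final in dose-response (0.5% DMSO). Imaging of human U2OS cells bearing RFP-AR and GFP-TIF2; endpoint is nucleoli/cytoplasm red signal ratio, positive direction relative to DMSO.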
# [15] = CCTE_Simmons_MITO_basal_resp_rate: CCTE's HepG2 Seahorse XF Respirometric Screening Assay at Basal Respiratory State, Simmons Lab (AID 2284001); conditions: actives raise or lower the signal
# How it was run: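 Basal-phase OCR in HepG2 cells, read at 6-min intervals across a 72-min run, with test compound injected at 125 nM–100 uM final (7 points). Fitted both directions against DMSO; three biological replicates per concentration.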
# [16] = CCTE_Simmons_MITO_max_resp_rate: CCTE's HepG2 Seahorse XF Respirometric Screening Assay at Maximal Respiratory State [uncoupled], Simmons Lab (AID 2284002); conditions: actives raise or lower the signal
# How it was run: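 Read-out is oxygen consumption rate at maximal respiration, taken after FCCP uncoupling of compound-treated HepG2 cells. Seven final concentrations from 125 nM to 100 uM were tested, each in three biological replicates.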
# [17] = CCTE_Simmons_MITO_inhib_resp_rate: CCTE's HepG2 Seahorse XF Respirometric Screening Assay at Inhibited Respiratory State [full ETC block], Simmons Lab (AID 2284006); conditions: actives raise or lower the signal
# How it was run: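 OCR read-out in the inhibited phase following rotenone/antimycin A, after compound and FCCP injections, in HepG2 cells. Seven concentrations (125 nM to 100 uM final), three biological replicates, 6-min cycles over 72 min; DMSO baseline.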
# [18] = CCTE_Harrill_HTTr_CellCount_MCF7: CCTE's Cell Proliferation Assessment for the High-Throughput Transcriptomics (HTTr) Platform, Harrill Lab (AID 2284012; active means hit-call score of the fitted dose curve at least 0.9, where 1 is the maximum;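 further: count of Hoechst-stained nuclei per well by high-content imaging in MCF-7 cells; cells exposed to compound for six hours; intended direction is loss of nuclei count meaning fewer cells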)
# How it was run: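 Readout: Hoechst nuclear count by high-content imaging. MCF-7, 8-point dilution series, 6 h exposure. Bidirectional fit vs DMSO baseline.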
smiles,measurement,setting,value
CC(C)C1(C)N=C(c2ncccc2C(=O)O)NC1=O (configuration not stated),outcome,[1],inactive
same,outcome,[2],inactive
same,outcome,[3],inactive
same,outcome,[4],inactive
same,outcome,[5],inactive
same,outcome,[6],inactive
same,outcome,[7],inactive
same,outcome,[8],inactive
same,outcome,[9],inactive
same,outcome,[10],inactive
same,outcome,[11],inactive
same,outcome,[12],inactive
same,outcome,[13],inactive
CC1(C)CCC(=Cc2ccc(Cl)cc2)C1(O)Cn1cncn1 (configuration not stated),AC50,[14],15.9 µM (active)
same,outcome,[1],inactive
same,outcome,[2],inactive
same,outcome,[3],inactive
same,outcome,[4],inactive
same,outcome,[5],inactive
same,outcome,[6],inactive
same,outcome,[7],inactive
same,outcome,[8],inactive
same,outcome,[9],inactive
same,outcome,[10],inactive
same,outcome,[11],inactive
same,outcome,[12],inactive
same,outcome,[13],inactive
CCCCC(O)(Cn1cncn1)c1ccc(Cl)cc1Cl (configuration not stated),AC50,[14],77.3 µM (active)
same,AC50,[15],41 µM (active)
same,AC50,[16],60.5 µM (active)
same,outcome,[17],inactive
same,outcome,[1],inactive
same,outcome,[2],inactive
same,outcome,[3],inactive
same,outcome,[18],inactive
same,outcome,[5],inactive
same,outcome,[6],inactive
same,outcome,[7],inactive
same,outcome,[8],inactive
same,outcome,[9],inactive
same,outcome,[10],inactive
same,outcome,[11],inactive
same,AC50,[12],2.23 µM (active)
same,outcome,[13],inactive
CCCC(=NOCC)C1=C(O)CC(CC(C)SCC)CC1=O (configuration not stated),AC50,[1],11.1 µM (active)
same,AC50,[2],11.1 µM (active)
same,outcome,[3],inactive
same,outcome,[4],inactive
same,outcome,[5],inactive
same,AC50,[6],29.1 µM (active)
same,outcome,[7],inactive
same,AC50,[8],27.7 µM (active)
same,outcome,[9],inactive
same,AC50,[10],20.1 µM (active)
same,outcome,[11],inactive
same,outcome,[12],inactive
same,outcome,[13],inactive
CCSC(=O)N1CCCCCC1,outcome,[15],inactive
same,outcome,[16],inactive
same,outcome,[17],inactive
same,outcome,[3],inactive
same,outcome,[4],inactive
COCc1cnc(C2=NC(C)(C(C)C)C(=O)N2)c(C(=O)O)c1 (configuration not stated),outcome,[14],inactive
same,outcome,[3],inactive
same,outcome,[4],inactive
CCN(CC)c1nc(C)cc(OP(=S)(OC)OC)n1,outcome,[15],inactive
same,outcome,[16],inactive
same,outcome,[17],inactive
same,outcome,[3],inactive
same,outcome,[4],inactive
same,outcome,[18],inactive
CCCCC(C#N)(Cn1cncn1)c1ccc(Cl)cc1 (configuration not stated),outcome,[15],inactive
same,outcome,[16],inactive
same,outcome,[17],inactive
same,outcome,[3],inactive
same,outcome,[4],inactive
same,outcome,[18],inactive
CO/N=C(/C1=NOCCO1)c1ccccc1Oc1ncnc(Oc2ccccc2Cl)c1F,AC50,[15],6.74 µM (active)
same,AC50,[16],4.35 µM (active)
same,AC50,[17],6.67 µM (active)
same,AC50,[1],7.05 µM (active)
same,AC50,[2],7.18 µM (active)
same,outcome,[3],inactive
same,outcome,[4],inactive
same,outcome,[18],inactive
same,outcome,[5],inactive
same,AC50,[6],20 µM (active)
same,outcome,[7],inactive
same,AC50,[8],20 µM (active)
same,outcome,[9],inactive
same,outcome,[10],inactive
same,outcome,[11],inactive
same,outcome,[12],inactive
same,outcome,[13],inactive
Clc1cccc(C(Cl)(Cl)Cl)n1,outcome,[14],inactive
same,outcome,[3],inactive
same,outcome,[18],inactive

# From PubChem BioAssay (EPA / NIEHS)
